According to the supplement of paper PMC10849652:
Targets with a hit are over-represented here; the source holds about 7,900 in all. About 0.6% of all pairs of compound and target were hits. Unmarked numbers belong to inactive results.

How the values were obtained:
Test in all cases: log2 fold change, soluble protein after heating vs DMSO (PISA); higher = thermal stabilisation; K562 cells, 10 uM, 30 min; active = over 0.2 and 3.5 SD of the protein, either way, in both replicates (recomputed)
[1] = compound: COC1=CC=C(C=C1)CN2C=CC3=C2C=C(C=C3)C(=O)NO
How it was run: (§1)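 K562 cells (2×10^6 cells/mL) were treated with 10 μM compound for 30 min, and aliquots were heated for 3 min over 48°C-58°C. Pooled aliquots were extracted in PBS with 0.5% NP-40 at 4°C, and the supernatant after 21,000xg for 90 min was measured by TMTpro 16plex LC-MS/MS with channel sums equalised. Reported thermal stability, relative to control samples and from duplicates, is a log2 fold change.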

filanesib = compound: CON(C)C(=O)N1N=C(c2cc(F)ccc2F)S[C@@]1(CCCN)c1ccccc1 [filanesib]
How it was run: as §1

zotarolimus = compound: CO[C@H]1C[C@@H]2CC[C@@H](C)[C@@](O)(O2)C(=O)C(=O)N2CCCC[C@H]2C(=O)O[C@H]([C@H](C)C[C@@H]2CC[C@H](n3cnnn3)[C@H](OC)C2)CC(=O)[C@H](C)/C=C(\C)[C@@H](O)[C@@H](OC)C(=O)[C@H](C)C[C@H](C)/C=C/C=C/C=C/1C [zotarolimus]
How it was run: as §1

idasanutlin = compound: COc1cc(C(=O)O)ccc1NC(=O)[C@@H]1N[C@@H](CC(C)(C)C)[C@](C#N)(c2ccc(Cl)cc2F)[C@H]1c1cccc(Cl)c1F [idasanutlin]
How it was run: as §1

alisertib = compound: COc1cc(Nc2ncc3c(n2)-c2ccc(Cl)cc2C(c2c(F)cccc2OC)=NC3)ccc1C(=O)O [alisertib]
How it was run: as §1

[2] = compound: COc1cc2nc(-c3cc(F)ccc3O)nc(N[C@@H]3CNC[C@H]3C(C)(C)O)c2cc1OC
How it was run: as §1

gefitinib = compound: COc1cc2ncnc(Nc3ccc(F)c(Cl)c3)c2cc1OCCCN1CCOCC1 [gefitinib]
How it was run: as §1

[3] = compound: COc1cccc2cc(-c3nc([C@H]4CC[C@H](C(=O)O)CC4)n4ncnc(N)c34)[nH]c12
How it was run: as §1

lapatinib = compound: CS(=O)(=O)CCNCc1ccc(-c2ccc3ncnc(Nc4ccc(OCc5cccc(F)c5)c(Cl)c4)c3c2)o1 [lapatinib]
How it was run: as §1

pictilisib = compound: CS(=O)(=O)N1CCN(Cc2cc3nc(-c4cccc5[nH]ncc45)nc(N4CCOCC4)c3s2)CC1 [pictilisib]
How it was run: as §1

[4] = compound: CS(=O)(=O)c1ccc(-c2cnc(N)c(C(=O)Nc3ccccc3)n2)cc1
How it was run: as §1

crizotinib = compound: C[C@@H](Oc1cc(-c2cnn(C3CCNCC3)c2)cnc1N)c1c(Cl)ccc(F)c1Cl [crizotinib]
How it was run: as §1

[5] = compound: C[C@@H]1COCCN1C2=NC(=NC(=C2)C3(CC3)S(=O)(=O)C)C4=C5C=CNC5=CC=C4
How it was run: as §1

[6] = compound: C[C@H](C1=CC=C(C=C1)C(=O)NC2=C3C=CNC3=NC=C2)N
How it was run: as §1

duvelisib = compound: C[C@H](Nc1ncnc2nc[nH]c12)c1cc2cccc(Cl)c2c(=O)n1-c1ccccc1 [duvelisib]
How it was run: as §1

gandotinib = compound: Cc1cc(Nc2cc(CN3CCOCC3)c3nc(C)c(Cc4ccc(Cl)cc4F)n3n2)n[nH]1 [gandotinib]
How it was run: as §1

tozasertib = compound: Cc1cc(Nc2cc(N3CCN(C)CC3)nc(Sc3ccc(NC(=O)C4CC4)cc3)n2)n[nH]1 [tozasertib]
How it was run: as §1

[7] = compound: Cc1cc(SCc2sc(-c3ccc(C(F)(F)F)cc3)nc2C)ccc1OCC(=O)O
How it was run: as §1

doramapimod = compound: Cc1ccc(-n2nc(C(C)(C)C)cc2NC(=O)Nc2ccc(OCCN3CCOCC3)c3ccccc23)cc1 [doramapimod]
How it was run: as §1

ispinesib = compound: Cc1ccc(C(=O)N(CCCN)[C@@H](c2nc3cc(Cl)ccc3c(=O)n2Cc2ccccc2)C(C)C)cc1 [ispinesib]
How it was run: as §1

Sequence of UniProt P07205 (P07205 whole entry, looked up): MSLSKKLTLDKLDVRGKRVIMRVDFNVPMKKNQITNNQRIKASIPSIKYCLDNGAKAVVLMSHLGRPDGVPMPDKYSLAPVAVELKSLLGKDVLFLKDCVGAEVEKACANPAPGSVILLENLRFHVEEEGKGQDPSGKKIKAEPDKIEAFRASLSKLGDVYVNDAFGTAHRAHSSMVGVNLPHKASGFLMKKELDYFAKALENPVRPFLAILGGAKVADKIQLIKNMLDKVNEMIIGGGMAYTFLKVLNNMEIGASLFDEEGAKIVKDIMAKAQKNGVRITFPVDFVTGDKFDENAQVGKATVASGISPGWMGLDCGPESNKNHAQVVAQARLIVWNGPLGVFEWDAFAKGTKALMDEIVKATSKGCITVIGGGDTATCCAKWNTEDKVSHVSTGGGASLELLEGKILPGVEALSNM
Sequence of UniProt Q13523 (Q13523 whole entry, looked up): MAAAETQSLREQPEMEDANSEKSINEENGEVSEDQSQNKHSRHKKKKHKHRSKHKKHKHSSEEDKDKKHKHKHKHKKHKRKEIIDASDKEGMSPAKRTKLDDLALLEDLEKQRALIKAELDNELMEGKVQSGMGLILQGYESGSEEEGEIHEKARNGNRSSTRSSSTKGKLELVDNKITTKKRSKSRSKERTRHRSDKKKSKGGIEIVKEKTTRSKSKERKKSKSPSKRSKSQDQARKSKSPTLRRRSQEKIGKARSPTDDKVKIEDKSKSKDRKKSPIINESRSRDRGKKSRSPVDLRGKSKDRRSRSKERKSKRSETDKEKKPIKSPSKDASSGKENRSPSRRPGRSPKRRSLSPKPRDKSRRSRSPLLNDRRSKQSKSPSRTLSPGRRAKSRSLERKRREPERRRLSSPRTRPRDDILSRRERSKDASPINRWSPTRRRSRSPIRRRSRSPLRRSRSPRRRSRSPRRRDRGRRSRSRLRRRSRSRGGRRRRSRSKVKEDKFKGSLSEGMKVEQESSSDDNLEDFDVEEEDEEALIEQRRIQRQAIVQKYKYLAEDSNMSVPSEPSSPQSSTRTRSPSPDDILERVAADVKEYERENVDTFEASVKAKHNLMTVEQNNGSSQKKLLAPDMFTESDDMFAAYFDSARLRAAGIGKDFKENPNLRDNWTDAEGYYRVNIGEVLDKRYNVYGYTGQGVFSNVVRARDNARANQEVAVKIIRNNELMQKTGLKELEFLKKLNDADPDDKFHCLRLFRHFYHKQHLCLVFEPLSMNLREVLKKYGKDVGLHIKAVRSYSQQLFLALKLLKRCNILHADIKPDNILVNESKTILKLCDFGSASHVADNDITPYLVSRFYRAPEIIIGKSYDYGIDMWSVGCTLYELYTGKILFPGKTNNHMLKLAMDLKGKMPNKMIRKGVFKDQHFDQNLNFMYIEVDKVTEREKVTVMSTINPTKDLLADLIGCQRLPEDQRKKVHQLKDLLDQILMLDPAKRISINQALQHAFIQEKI
Sequence of UniProt Q15365 (Q15365 whole entry, looked up): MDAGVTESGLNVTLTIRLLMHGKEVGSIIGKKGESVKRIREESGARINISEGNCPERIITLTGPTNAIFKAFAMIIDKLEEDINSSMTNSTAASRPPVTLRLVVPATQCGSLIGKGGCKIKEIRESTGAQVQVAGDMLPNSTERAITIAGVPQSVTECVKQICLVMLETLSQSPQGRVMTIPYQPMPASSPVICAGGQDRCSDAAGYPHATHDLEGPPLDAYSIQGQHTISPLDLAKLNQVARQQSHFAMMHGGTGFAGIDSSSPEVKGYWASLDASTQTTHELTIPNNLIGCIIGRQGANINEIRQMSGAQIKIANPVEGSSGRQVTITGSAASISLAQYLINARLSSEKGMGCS
Sequence of UniProt P25788 (P25788 whole entry, looked up): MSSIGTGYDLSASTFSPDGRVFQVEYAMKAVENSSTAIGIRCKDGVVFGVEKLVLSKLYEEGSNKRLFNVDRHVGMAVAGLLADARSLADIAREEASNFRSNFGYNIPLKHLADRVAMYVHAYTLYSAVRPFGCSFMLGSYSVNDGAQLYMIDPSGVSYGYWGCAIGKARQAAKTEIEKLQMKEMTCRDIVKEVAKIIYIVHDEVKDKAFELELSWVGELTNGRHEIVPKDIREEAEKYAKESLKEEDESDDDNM
Sequence of UniProt P43686 (P43686 whole entry, looked up): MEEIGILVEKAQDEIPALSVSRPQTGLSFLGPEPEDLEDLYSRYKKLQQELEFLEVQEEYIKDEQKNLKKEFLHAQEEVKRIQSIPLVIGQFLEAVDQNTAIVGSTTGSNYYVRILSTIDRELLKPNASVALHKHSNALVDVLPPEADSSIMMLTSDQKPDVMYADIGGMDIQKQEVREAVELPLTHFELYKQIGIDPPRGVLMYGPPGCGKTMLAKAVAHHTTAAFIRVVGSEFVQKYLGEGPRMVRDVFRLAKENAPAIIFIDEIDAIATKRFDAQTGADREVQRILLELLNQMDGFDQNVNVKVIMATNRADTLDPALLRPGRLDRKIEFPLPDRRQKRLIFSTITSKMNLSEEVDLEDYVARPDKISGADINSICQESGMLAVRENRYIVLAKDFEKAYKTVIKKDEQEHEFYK
Sequence of UniProt Q8N8N7 (Q8N8N7 whole entry, looked up): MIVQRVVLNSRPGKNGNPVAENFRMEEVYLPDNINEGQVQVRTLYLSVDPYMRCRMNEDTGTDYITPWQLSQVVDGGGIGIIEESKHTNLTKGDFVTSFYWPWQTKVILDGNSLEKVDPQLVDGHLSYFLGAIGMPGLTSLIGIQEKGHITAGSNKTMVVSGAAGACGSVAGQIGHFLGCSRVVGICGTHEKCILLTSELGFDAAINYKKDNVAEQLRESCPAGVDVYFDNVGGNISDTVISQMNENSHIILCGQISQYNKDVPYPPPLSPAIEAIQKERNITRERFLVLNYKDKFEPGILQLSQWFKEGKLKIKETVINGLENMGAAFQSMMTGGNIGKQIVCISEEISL
Sequence of UniProt P42338 (P42338 whole entry, looked up): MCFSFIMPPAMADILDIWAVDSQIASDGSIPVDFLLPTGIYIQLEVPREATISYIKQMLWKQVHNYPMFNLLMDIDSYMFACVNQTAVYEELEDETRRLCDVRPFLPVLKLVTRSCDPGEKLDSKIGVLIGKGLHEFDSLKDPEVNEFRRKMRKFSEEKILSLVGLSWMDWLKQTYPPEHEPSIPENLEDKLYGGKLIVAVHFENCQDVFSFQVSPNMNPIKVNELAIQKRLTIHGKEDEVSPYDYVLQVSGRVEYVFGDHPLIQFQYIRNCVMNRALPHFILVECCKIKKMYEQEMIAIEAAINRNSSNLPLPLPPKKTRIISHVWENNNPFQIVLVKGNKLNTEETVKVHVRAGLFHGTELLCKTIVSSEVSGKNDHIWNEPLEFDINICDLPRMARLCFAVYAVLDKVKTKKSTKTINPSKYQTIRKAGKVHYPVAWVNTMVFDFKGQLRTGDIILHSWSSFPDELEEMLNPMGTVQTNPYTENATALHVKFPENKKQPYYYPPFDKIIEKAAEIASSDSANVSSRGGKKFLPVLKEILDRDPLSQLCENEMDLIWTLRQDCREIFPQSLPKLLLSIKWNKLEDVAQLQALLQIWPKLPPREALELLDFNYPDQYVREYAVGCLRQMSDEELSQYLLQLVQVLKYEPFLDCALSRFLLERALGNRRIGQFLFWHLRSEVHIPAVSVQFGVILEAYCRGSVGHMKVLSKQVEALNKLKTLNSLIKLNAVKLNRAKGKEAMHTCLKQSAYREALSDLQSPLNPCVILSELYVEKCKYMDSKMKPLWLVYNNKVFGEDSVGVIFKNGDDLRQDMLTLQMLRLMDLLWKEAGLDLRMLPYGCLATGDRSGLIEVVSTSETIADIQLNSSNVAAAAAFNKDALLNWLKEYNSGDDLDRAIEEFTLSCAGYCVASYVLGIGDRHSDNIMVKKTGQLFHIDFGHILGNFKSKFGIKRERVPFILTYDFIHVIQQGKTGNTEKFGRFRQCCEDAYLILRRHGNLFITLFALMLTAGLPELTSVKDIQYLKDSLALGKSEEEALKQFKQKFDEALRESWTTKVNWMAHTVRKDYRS
Sequence of UniProt Q8WXF1 (Q8WXF1 whole entry, looked up): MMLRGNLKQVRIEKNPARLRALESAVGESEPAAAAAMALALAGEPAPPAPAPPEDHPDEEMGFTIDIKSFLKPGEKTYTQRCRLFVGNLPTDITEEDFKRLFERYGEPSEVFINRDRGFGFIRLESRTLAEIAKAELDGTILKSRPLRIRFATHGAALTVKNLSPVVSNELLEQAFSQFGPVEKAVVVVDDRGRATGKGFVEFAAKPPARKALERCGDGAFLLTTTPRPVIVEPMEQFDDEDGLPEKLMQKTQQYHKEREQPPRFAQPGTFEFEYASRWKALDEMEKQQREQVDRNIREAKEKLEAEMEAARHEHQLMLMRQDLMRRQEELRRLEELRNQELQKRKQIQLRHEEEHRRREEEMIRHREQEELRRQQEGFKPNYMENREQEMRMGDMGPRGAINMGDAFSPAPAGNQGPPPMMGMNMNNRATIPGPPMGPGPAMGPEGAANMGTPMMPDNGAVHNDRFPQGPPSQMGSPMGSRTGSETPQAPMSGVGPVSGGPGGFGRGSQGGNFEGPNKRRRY
Sequence of UniProt Q96PU8 (Q96PU8 whole entry, looked up): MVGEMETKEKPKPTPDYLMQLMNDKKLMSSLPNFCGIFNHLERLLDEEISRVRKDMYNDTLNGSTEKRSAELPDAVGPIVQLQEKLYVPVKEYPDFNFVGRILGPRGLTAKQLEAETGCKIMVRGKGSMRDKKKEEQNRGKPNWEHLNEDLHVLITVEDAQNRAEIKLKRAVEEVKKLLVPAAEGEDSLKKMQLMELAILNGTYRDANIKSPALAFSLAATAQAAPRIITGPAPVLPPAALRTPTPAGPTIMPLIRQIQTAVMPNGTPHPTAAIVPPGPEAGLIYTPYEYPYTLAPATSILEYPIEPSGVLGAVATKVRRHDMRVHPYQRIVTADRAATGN

| Target | log2 fold change [1] | log2 fold change (filanesib) | log2 fold change (zotarolimus) | log2 fold change (idasanutlin) | log2 fold change (alisertib) | log2 fold change [2] | log2 fold change (gefitinib) | log2 fold change [3] | log2 fold change (lapatinib) | log2 fold change (pictilisib) | log2 fold change [4] | log2 fold change (crizotinib) | log2 fold change [5] | log2 fold change [6] | log2 fold change (duvelisib) | log2 fold change (gandotinib) | log2 fold change (tozasertib) | log2 fold change [7] | log2 fold change (doramapimod) | log2 fold change (ispinesib) |
| --- | --- | --- | --- | --- | --- | --- | --- | --- | --- | --- | --- | --- | --- | --- | --- | --- | --- | --- | --- | --- |
| PIK3CB (UniProt P42338) | 0.063 | 0.007 | 0.042 | -0.041 | 0.003 | 0.02 | 0.048 | 0.01 | 0.001 | 0.258 (active) | 0.043 | -0.077 | 0.064 | 0.034 | 0.318 (active) | -0.041 | -0.075 | 0.06 | 0 | -0.057 |
| PTPN12 (UniProt Q05209) | -0.024 | 0.04 | 0.041 | -0.021 | -0.06 | 0.053 | 0.025 | -0.132 | 0.039 | 0.012 | 0.031 | -0.018 | -0.04 | 0.069 | -0.022 | -0.088 | 0.089 | 0.053 | -0.004 | -0.011 |
| PSMC4 (UniProt P43686) | -0.052 | 0.066 | 0.008 | 0.017 | -0.049 | -0.007 | -0.052 | -0.022 | 0.033 | -0.099 | 0 | 0.007 | -0.056 | 0.06 | -0.076 | -0.011 | 0.04 | 0.001 | 0.02 | -0.02 |
| PCBP1 (UniProt Q15365) | 0.076 | -0.036 | 0.102 | -0.044 | -0.015 | -0.014 | -0.003 | -0.003 | -0.022 | -0.036 | 0.012 | 0 | 0.094 | -0.012 | 0.042 | -0.12 | 0.047 | 0.07 | -0.016 | 0.028 |
| PSMA3 (UniProt P25788) | 0.015 | 0.034 | 0.044 | 0.019 | -0.04 | -0.079 | -0.025 | -0.003 | 0.062 | -0.053 | 0.011 | 0.052 | -0.012 | -0.117 | -0.074 | 0.054 | 0.046 | 0.007 | 0.018 | -0.002 |
| PSPC1 (UniProt Q8WXF1) | 0.008 | 0.048 | 0.026 | 0.03 | -0.084 | -0.146 | 0.061 | -0.042 | 0.152 | -0.081 | -0.068 | 0.076 | -0.044 | 0.088 | -0.03 | -0.09 | 0.01 | 0.04 | -0.028 | -0.217 |
| PRPF4B (UniProt Q13523) | -0.024 | 0.253 | 0.187 | 0.164 | -0.047 | -0.1 | -0.023 | 0.003 | 0.19 | 0.097 | 0.024 | -0.006 | -0.025 | -0.089 | -0.081 | 0.007 | 0.062 | 0.01 | 0.044 | 0.082 |
| PTGR2 (UniProt Q8N8N7) | -0.13 | -0.155 | 0.195 | 0.122 | -0.03 | -0.04 | 0.035 | 0 | 0.125 | 0.313 | 0.097 | -0.075 | 0.045 | 0.112 | 0.049 | 0.192 | 0 | -0.185 | 0.223 | 0.013 |
| PSMD6 (UniProt Q15008) | -0.02 | 0.042 | 0.017 | -0.013 | -0.091 | -0.062 | -0.021 | -0.045 | 0.102 | -0.036 | 0.033 | -0.046 | -0.08 | 0.052 | -0.071 | -0.02 | 0.047 | 0.03 | 0.057 | 0.056 |
| POLR2I (UniProt P36954) | -0.012 | 0.041 | -0.017 | 0.029 | 0.061 | 0.076 | -0.003 | 0.062 | -0.006 | -0.041 | 0.003 | 0.334 | 0.052 | 0.001 | 0.085 | 0.336 | -0.086 | -0.032 | -0.047 | 0.127 |
| POLA1 (UniProt P09884) | 0.053 | -0.023 | 0.008 | 0.003 | -0.053 | 0.016 | 0.015 | -0.008 | -0.005 | 0.033 | 0.01 | -0.041 | 0.065 | -0.048 | 0.046 | -0.069 | 0.083 | 0.09 | -0.029 | -0.036 |
| QKI (UniProt Q96PU8) | -0.004 | -0.004 | -0.026 | -0.032 | -0.077 | -0.079 | 0.019 | 0.011 | -0.007 | -0.032 | -0.057 | 0.075 | 0.046 | -0.079 | 0.032 | -0.093 | 0.027 | 0.034 | 0 | -0.034 |
| PGK2 (UniProt P07205) | 0.016 | -0.003 | -0.029 | 0.001 | 0.08 | 0.14 | 0.068 | 0.001 | -0.093 | 0.041 | 0.016 | 0.029 | 0.075 | -0.002 | 0.062 | 0.078 | -0.033 | -0.093 | -0.109 | 0.024 |
| PRKAA1 isoform 2 (UniProt Q13131) | 0.029 | -0.043 | -0.007 | 0.013 | -0.047 | -0.014 | 0.004 | 0.016 | -0.008 | -0.03 | 0 | -0.156 | -0.007 | -0.011 | 0.055 | -0.235 (active) | -0.044 | -0.036 | -0.019 | -0.003 |
| PSMC2 (UniProt P35998) | -0.076 | 0.049 | -0.03 | 0.033 | -0.05 | -0.034 | -0.051 | -0.05 | 0.059 | -0.067 | 0.011 | 0.003 | -0.087 | 0.079 | -0.061 | 0.027 | 0.031 | 0.014 | 0.005 | 0.016 |
| POMK (UniProt Q9H5K3) | -0.025 | -0.019 | -0.101 | -0.017 | 0.077 | -0.037 | -0.02 | 0.04 | 0.067 | 0.077 | -0.013 | -0.044 | -0.034 | 0.086 | 0.062 | 0.027 | 0.024 | 0.092 | 0.108 | -0.203 |
